Measured values: PMC8222333, “AsCas12a ultra nuclease facilitates the rapid generation of therapeutic cell medicines”
Residue numbers refer to the chain shown, from its start.

B1: GATA (dsDNA)
DNA 1: GCTATCTAGTGCTCAGTACGCACTGGATAAGGAAACTTCTGGCAGGACCAGGTCATGAGATCGGAAGAGCACACGTCTGAACTCCAGTCA
DNA 2: TGACTGGAGTTCAGACGTGTGCTCTTCCGATCTCATGACCTGGTCCTGCCAGAAGTTTCCTTATCCAGTGCGTACTGAGCACTAGATAGC
RNA: AAUUUCUACUCUUGUAGAUAGGAAACUUCUGGCAGGACC
B2: GCGA (dsDNA)
DNA 1: B1 DNA 1 with A27C, T28G
DNA 2: B1 DNA 2 with A63C, T64G
RNA: B1 RNA
B3: GCTT (dsDNA)
DNA 1: B1 DNA 1 with A27C, A29T
DNA 2: B1 DNA 2 with T62A, T64G
RNA: B1 RNA
B4: GATT (dsDNA)
DNA 1: B1 DNA 1 with A29T
DNA 2: B1 DNA 2 with T62A
RNA: B1 RNA
B5: GCTG (dsDNA)
DNA 1: B1 DNA 1 with A27C, A29G
DNA 2: B1 DNA 2 with T62C, T64G
RNA: B1 RNA
B6: GCTA (dsDNA)
DNA 1: B1 DNA 1 with A27C
DNA 2: B1 DNA 2 with T64G
RNA: B1 RNA
B7: GATG (dsDNA)
DNA 1: B1 DNA 1 with A29G
DNA 2: B1 DNA 2 with T62C
RNA: B1 RNA
B8: GCTC (dsDNA)
DNA 1: B1 DNA 1 with A27C, A29C
DNA 2: B1 DNA 2 with T62G, T64G
RNA: B1 RNA

Molecular target: dAsCas12a Ultra (Acidaminococcus sp., UniProt U2UMQ6 1-1307, M537R;F870L;D908A;E993A;D1235A)
Test: Spec-seq (native PAGE EMSA with sequencing of bound and unbound); 25 mM Tris-HCl pH 7.4, 150 mM KCl, 5 mM MgCl2, 10% glycerol, 1 mM DTT, 40 ng/uL salmon sperm DNA; 400 nM Cas12a, 480 nM crRNA, 50 nM library, 37 C 1 h; native PAGE at room temperature; high values mean tight binding
Details: protein: recombinant

Row | Binder | binding signal [lnKA]
1 | B1 | -8.53
2 | B2 | -8.91
3 | B3 | -8.74
4 | B4 | -8.92
5 | B5 | -7.49
6 | B6 | -6.83
7 | B7 | -8.85
8 | B8 | -6.65

Molecular target: dAsCas12a E174R (Acidaminococcus sp., UniProt U2UMQ6 1-1307, E174R;D908A;E993A;D1235A)
Test: as above
Details: protein: recombinant

Row | Binder | binding signal [lnKA]
9 | B1 | -6.9
10 | B3 | -8.39
11 | B4 | -8.74
12 | B5 | -7.49
13 | B6 | -5.69
14 | B7 | -8.75
15 | B8 | -6.48

Molecular target: dAsCas12a S542R (Acidaminococcus sp., UniProt U2UMQ6 1-1307, S542R;D908A;E993A;D1235A)
Test: as above
Details: protein: recombinant

Row | Binder | binding signal [lnKA]
16 | B1 | -8.17
17 | B2 | -8.63
18 | B3 | -8.31
19 | B4 | -8.17
20 | B5 | -7.86
21 | B6 | -7.23
22 | B7 | -8.25
23 | B8 | -7.23

Molecular target: d-enCas12a (Acidaminococcus sp., UniProt U2UMQ6 1-1307, E174R;S542R;K548R;D908A;E993A;D1235A)
Test: as above
Details: protein: recombinant

Row | Binder | binding signal [lnKA]
24 | B1 | -3.28
25 | B2 | -5.81
26 | B3 | -5.83
27 | B4 | -5.56
28 | B5 | -5.74
29 | B6 | -4.92
30 | B7 | -4.89
31 | B8 | -4.98

Molecular target: d-enCas12a-Ultra (Acidaminococcus sp., UniProt U2UMQ6 1-1307, E174R;S542R;K548R;M537R;F870L;D908A;E993A;D1235A)
Test: as above
Details: protein: recombinant

Row | Binder | binding signal [lnKA]
32 | B1 | -1.2
33 | B2 | -3.46
34 | B3 | -3.16
35 | B4 | -3.21
36 | B5 | -2.73
37 | B6 | -1.62
38 | B7 | -2.56
39 | B8 | -1.57
